Shown are actives, neighbours in structure and some others; about 11% of the full set was active somewhere.
JMJD2A Tudor inh = blocks the human JMJD2A Tudor domain; O75164; AlphaScreen JMJD2A-Tudor / H3K4me3 peptide binding; Potency, µM (titrated, usually from 114 µM), for the others: top-dose activity change, negative = inhibition, actives largely listed as inhibitors; actives 4.4% (n = 390,000); AID 504339; also: % is scaled to controls: 0 for no effect and ±100 for the full control effect; nearly all actives have a fitted effect of over 50% in size
HP1b chromo inh = HP1-beta chromodomain-methylated histone interaction inhibition; actives 0.56% (n = 390,000); P83916; Potency, µM (titrated, usually from 114 µM), inactives show at the top dose activity change, negative = inhibition, most hits filed as inhibitors; AlphaScreen HP1-beta / biotin-H3K9me3 peptide binding; also: nearly all actives have a fitted effect of over 70% in size
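HP1-beta protein (50 nM final) preincubated 30 min at room temperature with biotinylated H3(1-18)K9me3 peptide (50 nM) in PBS pH 7.4, 0.01% Tween-20, then compound added for 30 min. AlphaScreen streptavidin donor/nickel chelate acceptor beads (10 ug/mL final), 30 min dark, luminescence read.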
L3MBTL1 block = blocks human L3MBTL1; Potency, µM (top dose mostly 57.1 µM), for the others: at the top dose activity, negative = inhibition, most hits filed as inhibitors; AlphaScreen L3MBTL1–H3K9me1 peptide binding; actives 0.66% (n = 230,000); also: % is scaled to controls: 0 for no effect and ±100 for the full control effect; nearly all actives have a fitted effect of over 60% in size
Target sequence (Q9Y468 whole entry, looked up): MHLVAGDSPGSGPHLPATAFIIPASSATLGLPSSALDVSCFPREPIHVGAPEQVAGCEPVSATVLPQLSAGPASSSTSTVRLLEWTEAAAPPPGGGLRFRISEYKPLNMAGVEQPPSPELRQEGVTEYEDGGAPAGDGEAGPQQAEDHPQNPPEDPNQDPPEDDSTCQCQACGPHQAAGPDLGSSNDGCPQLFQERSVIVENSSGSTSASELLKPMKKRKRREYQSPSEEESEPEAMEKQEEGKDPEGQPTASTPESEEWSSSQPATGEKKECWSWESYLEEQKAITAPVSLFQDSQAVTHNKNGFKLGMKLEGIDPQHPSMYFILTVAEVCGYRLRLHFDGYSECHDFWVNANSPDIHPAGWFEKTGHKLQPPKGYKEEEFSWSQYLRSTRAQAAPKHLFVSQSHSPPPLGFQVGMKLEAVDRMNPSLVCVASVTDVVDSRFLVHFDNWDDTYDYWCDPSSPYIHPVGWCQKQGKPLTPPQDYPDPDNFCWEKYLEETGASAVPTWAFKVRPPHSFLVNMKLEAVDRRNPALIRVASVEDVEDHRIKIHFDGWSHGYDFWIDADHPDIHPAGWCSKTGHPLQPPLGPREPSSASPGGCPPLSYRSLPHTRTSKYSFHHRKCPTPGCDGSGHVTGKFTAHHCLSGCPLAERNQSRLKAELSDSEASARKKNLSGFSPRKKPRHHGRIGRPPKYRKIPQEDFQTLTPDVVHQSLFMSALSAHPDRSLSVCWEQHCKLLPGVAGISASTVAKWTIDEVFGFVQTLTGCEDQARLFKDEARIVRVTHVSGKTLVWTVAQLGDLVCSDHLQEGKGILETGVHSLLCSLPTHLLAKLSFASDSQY
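Displacement of a biotinylated histone H3(1-15) peptide monomethylated at Lys9 (75 nM) from L3MBTL1 (50 nM) was measured by AlphaScreen after a 30 min room-temperature compound incubation; cefsulodin titration served as intraplate control.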
BAZ2B block = BAZ2B (human) inhibition; Q9UIF8; AlphaScreen BAZ2B-H3K14Ac peptide displacement; Potency, µM (series often up to 114 µM), for inactives: top-dose activity change, negative = inhibition, usual class: inhibitors; actives 4.4% (n = 360,000); also: % is scaled to controls: 0 for no effect and ±100 for the full control effect; nearly all actives have a fitted effect of over 60% in size
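Protein-peptide AlphaScreen: BAZ2B 50 nM, b-H3K14Ac 50 nM, 1x PBS pH 7.4 + 0.01% Tween-20. Preincubation 30 min RT; cpd 30 min RT (top 110 uM); beads 20 min RT, light-protected.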
G9a inh = blocks human histone lysine methyltransferase G9a. Q96KQ7. G9a H3K9 monomethylation, AlphaScreen, 2 h. Potency, µM (series often up to 102 µM), for the others: at the highest dose activity, negative = inhibition, usual class: inhibitors. actives 8.8% (n = 350,000). AID 504332; also: % is scaled to controls: 0 for no effect and ±100 for the full control effect; nearly all actives have a fitted effect of over 75% in size
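Methyltransferase reactions run at room temperature for 2 h (20 nM enzyme, 500 nM biotin-H3K9 peptide, 20 uM SAM) after a 15 min compound preincubation; product detected by AlphaScreen beads and anti-H3K9me1 antibody.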
* hit, by the source's call; ? = inconclusive; . = not tested or not shown; ! = a repeat was not active; [ ] = another dose, or the depositor's remark. Calls follow the shape of the dose curve; as a rule, active = well fitted inhibition curve with a large enough effect; inconclusive = small, poorly fitted or top-dose-only effect; inactive = no such curve, though single readings can be large or run the other way. Potency is read from the fitted curve at half-maximal effect.

SMILES	JMJD2A Tudor inh	HP1b chromo inh	L3MBTL1 block	BAZ2B block	G9a inh
C=CCn1c(CNS(=O)(=O)c2ccc(Cl)cc2)n[nH]c1=S	28µM*	28%	.	-13%	32µM*
CCCN(CCC)S(=O)(=O)c1ccc(C(=O)N2CCn3c4c(c5cc(C)ccc53)CCCC42)cc1 (configuration not stated)	-31%	0%	.	-30%	?
CC(C)(C)c1nnc(N/N=C/c2ccccc2)n(N)c1=O	-24%	21%	0%	5%	-3%[59 µM]
CCOC(=O)N1CCC(=NNc2ccc(S(=O)(=O)N3CCOCC3)cc2[N+](=O)[O-])CC1	-16%	?	-6%	-36%	-6%[59 µM]
Cc1cccc(-c2cc(C(=O)NCCCn3ccnc3)c3ccccc3n2)c1	.	.	-7%	?	-2%[59 µM]
Cc1cc(C)n(-c2nc3ccccc3nc2Nc2ccc3c(c2)OCO3)n1	20%	106%	57%	32%	42%[59 µM]
CCc1ccccc1NC(=O)Nc1cc(C(=O)NCc2cccc(F)c2)ccc1N1CCCC1	-4%	32%	.	-16%	10%[12.7 µM]
O=C(OCC#CCSc1nnc(-c2cccc3ccccc23)o1)c1ccsc1	29%	.	.	.	.
CCOC(=O)C1(C(=O)OCC)NC(=O)CC1C(C)C (configuration not stated)	-6%	32%	.	.	.
COc1ccccc1/C=C/CN1CCOCC1	3.2µM*	-52%	-4%	?	?
CN(C)CCCN(C(=O)c1ccc2c(c1)CCCC2)c1nc2ccc(F)cc2s1	?	-21%	?	?	45µM*
CC(C)CNC(=S)Nc1ccc(S(N)(=O)=O)cc1	-12%	-17%	2%	-4%	40µM*
Cc1cccc(NC(=O)CN2C(=O)CCc3ccccc32)c1C	3%	22%	.	-10%	-9%[59 µM]
Cn1nnnc1SC1CC(=O)N(c2ccccc2)C1=O (configuration not stated)	-22%	-15%	3%	-3%	-37%[12.7 µM]
Cc1ccc(S(=O)(=O)NCCSc2nnc(N)s2)cc1	-7%	41%	-4%[11.4 µM]	9%	13µM*
CCN(CC)S(=O)(=O)c1ccc(N2CCOCC2)c(NC(=O)CC(C)(C)C)c1	-28%	5%	-5%	12%	79µM*
COc1ccc(N(C(=O)/C=C\C(=O)Nc2ccc(C)cc2)C(C(=O)NCc2ccco2)c2ccc(C)cc2)cc1 (configuration not stated)	?	8%	.	-20%	14µM*
Cc1ccc(C)c(NC(=O)C2CCCN2S(=O)(=O)c2ccc3c(c2)CCCC(=O)N3)c1 (configuration not stated)	-18%	27%	.	7%	4%[59 µM]
CC(=O)N1CCCc2cc(S(=O)(=O)N(C)CC(=O)Nc3cccc(C)c3C)ccc21	-2%	9%[57 µM]	.	2%	3%[59 µM]
Cc1cc(=O)[nH]c(SCCOc2ccc(OC(C)C)cc2)n1	?	4%	?	-32%	14µM*
Cc1c(CCC(=O)O)c(=O)n2c([nH]c3ccccc32)c1C#N	-22%	29%	.	-32%	2.2µM*
O=C(CCN1C(=O)/C(=C/c2ccc(F)cc2)SC1=S)NCCCn1ccnc1	-14%	35%	.	?	50µM*
O=C(Nc1ccc(OC(F)(F)F)cc1)C1CCN(S(=O)(=O)c2ccc3[nH]c(=O)ccc3c2)CC1	-1%	13%[57 µM]	.	0%	4%[59 µM]
Cn1nnnc1Sc1ncnc2scc(-c3ccccc3S(C)(=O)=O)c12	-16%	.	.	.	.
Cc1sc2c(c1C)c(=O)n(-c1ccccc1)c(=O)n2CC(=O)c1ccc(Cl)cc1	-16%	24%	.	-6%	-36%[59 µM]
SMILES	JMJD2A Tudor inh	HP1b chromo inh	L3MBTL1 block	BAZ2B block	G9a inh
Cc1csc(N(C)C(=O)CSc2nnc(COc3cccc4ccccc34)o2)n1	-16%	40%	-15%[11.4 µM]	-6%	10µM*
CC(Sc1nc2ncc(Cl)cc2[nH]1)C(=O)NC1(C#N)CCCCC1 (configuration not stated)	-14%	33%	-3%	-7%	-7%[12.7 µM]
COc1cc(OC)c(Nc2nc3ccccc3nc2-n2nc(C)cc2C)cc1Cl	-5%	79%	.	14%	16%[59 µM]
Oc1ccc(-c2nc3ncccn3c2Nc2ccc3c(c2)OCO3)cc1	?	-24%	.	50µM*	?
Cc1cc(C(F)(F)F)nn1CC(=O)Nc1ccc2c(c1)OCO2	-20%	21%	.	-13%	24%
Cc1cccc(C(=O)NCC(c2ccc3c(c2)OCO3)N2CCOCC2)c1 (configuration not stated)	-12%	23%[57 µM]	.	2%	11%[59 µM]
NC(=O)C1CCN(Cc2ccc(OCc3ccccc3)cc2)CC1	3.5µM*	?	1%	56µM*	10µM*
COc1ccc(-c2nnc3sc(CN4C(=O)c5ccccc5C4=O)nn23)cc1	-3%	-7%	-2%	-1%	35µM*
CCCN1/C(=C2/SC(=S)N(CC)C2=O)C=Cc2ccccc21	3.2µM*	?	.	2µM*	?
COc1ccc(NC(=O)C2=CCN(S(=O)(=O)c3ccccc3)CC2)cc1OC	-21%	9%[57 µM]	.	?	.
O=C(CCl)Nc1nc(-c2ccco2)c(-c2ccco2)s1	?	?	-8%	50µM*	11µM*
COc1ccccc1CNc1ncnc2ccc(-c3ccccc3OC)cc12	.	.	.	.	-44%[0.501 µM]
COc1ccc(/C([O-])=C(/C(=S)Nc2ccc(C)c(C)c2)n2c[n+](C)c3ccccc32)cc1OC	-26%	-2%	-7%	-36%	45µM*
Cc1cccc(NC(=O)C(=O)NCC(c2ccc3c(c2)OCO3)N2CCN(c3ccccc3)CC2)c1 (configuration not stated)	-15%	10%[57 µM]	.	-18%	-2%[59 µM]
COc1ccc(Br)cc1/C=N/n1c(-c2ccccc2)n[nH]c1=S	?	30%	-4%	-35%	3.5µM*
O=S1(=O)N=C(SCCO)c2ccccc21	?	35%	6%	?	79µM*
O=C1Nc2ccccc2C(=O)C1(Cl)Cc1ccccc1 (configuration not stated)	50µM*	?	9%	79µM*	?
CCC(=O)N(CCc1ccc(S(N)(=O)=O)cc1)C1CC(=O)N(c2ccc(OC)cc2)C1=O (configuration not stated)	-7%	23%	0%	-5%	56µM*
NC(Cc1ccc2nsnc2c1)C(=O)O (configuration not stated)	2.2µM*	-9%	.	.	.
CC(C)(C)c1nn(-c2ccccc2)c2[nH]c(=O)c(CNc3ccc4c(c3)OCCO4)cc12	40µM*	?	.	1.1µM*	35µM*
COc1ccccc1-c1nc2ccccc2c(=O)n1O	-22%	-13%	.	?	35µM*
Cc1cccc2c1-c1sc(C(=O)NCCCN3CCN(c4cccc(Cl)c4)CC3)cc1CO2	2%	37%	.	7%	-22%[59 µM]
Cc1ccc(C)c(C(C)NC(=O)c2ccc(Br)o2)c1 (configuration not stated)	-8%	59%	-8%	10%	50µM*
COc1ccc(OC)c(S(=O)(=O)Nc2cc3c(cc2N2CCCC2)n(C)c(=O)c(=O)n3C)c1	32µM*	7%	.	50µM*	10µM*
O=C(NCC(c1cccs1)S(=O)(=O)c1cccs1)c1ccccc1F (configuration not stated)	-1%	30%	.	0%	4%[59 µM]
CCc1sc(C(=O)Nc2nccs2)cc1C	-8%	23%	.	2%	-7%
CCc1nnc(NC(=O)CN2CCN(S(C)(=O)=O)CC2)s1	0%	41%	.	-6%	-9%

Screening data from PubChem BioAssay.
